Drawing on the supplement of paper PMC6555819, this text covers PBM binding z-score for seven sequences.

Assay in all cases: PBM binding z-score (relative to random genomic background probes); higher = stronger binding; sequences stand for … in GC…GCGATTGACAGCGTAGAATGAAGG
In assay [1] the test system is FXR:RXRa (NR concentration 270 nM, RXRa partner concentration 90 nM). Put shortly:
(§1)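 Binding buffer was PBS pH 7.4 with 2% milk, 0.02% Triton X-100, 1 mM DTT, 0.2 mg/mL BSA and 0.4 mg/ml salmon testes DNA. In it, ligand-free nuclear receptor dimers were incubated 1 h on custom Agilent 4×180K protein-binding microarrays carrying double-stranded probes. Antibodies against each partner (one per run) detected binding, and z-scores were calculated against random background probes after regression normalization of scanned fluorescence.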

The subject of assay [2] is LXRa:RXRa (NR concentration 270 nM, RXRa partner concentration 90 nM). Put shortly: as §1
Assay [3] deals with LXRa homodimer (NR concentration 270 nM). Put shortly:
as §1

Assay [4] has as its system LXRb:RXRa (NR concentration 270 nM, RXRa partner concentration 90 nM). Put shortly:
as §1

Assay [5] has as its system LXRb homodimer (NR concentration 270 nM). Put shortly:
as §1

Assay [6] has as its system PPARa:RXRa (NR concentration 270 nM, RXRa partner concentration 90 nM). Put shortly:
as §1

The subject of assay [7] is PPARg:RXRa (NR concentration 180 nM, RXRa partner concentration 90 nM). Put shortly: as §1
Assay [8] deals with PPARg:RXRa 270nM:90nM, anti-RXR (NR concentration 270 nM, RXRa partner concentration 90 nM). Put shortly:
as §1

Assay [9] relates to PPARg:RXRa 30nM:10nM, anti-RXR (NR concentration 30 nM, RXRa partner concentration 10 nM). In outline: as §1
The subject of assay [10] is PPARg:RXRa 90nM:30nM, anti-RXR (NR concentration 90 nM, RXRa partner concentration 30 nM). Put shortly: as §1
In assay [11] the test system is PPARg:RXRa DBDmut IVT, anti-RXR (DBD mutation: RXRa K156A/R161A, NR concentration 270 nM, RXRa partner concentration 90 nM). Put shortly:
as §1

Assay [12] deals with PPARg:RXRa IVT, anti-PPARg (NR concentration 270 nM, RXRa partner concentration 90 nM). In outline:
as §1

In assay [13] the test system is PPARg DBDmut:RXRa IVT, anti-PPARg (DBD mutation: PPARg1 K132A/R137A, NR concentration 270 nM, RXRa partner concentration 90 nM). Put shortly: as §1
The test system of assay [14] is PPARg DBDmut IVT, anti-PPARg (DBD mutation: PPARg1 K132A/R137A, NR concentration 270 nM). Put shortly:
as §1

Assay [15] relates to PPARg homodimer (NR concentration 180 nM). Put shortly: as §1
The test system of assay [16] is PXR:RXRa (NR concentration 270 nM, RXRa partner concentration 90 nM). In outline: as §1
Assay [17] concerns PXR homodimer (NR concentration 270 nM). In outline:
as §1

Assay [18] concerns RARa:RXR (NR concentration 270 nM, RXRa partner concentration 90 nM). Put shortly: as §1
The test system of assay [19] is RARa homodimer (NR concentration 270 nM). Put shortly:
as §1

Assay [20] has as its system RARb:RXRa (NR concentration 270 nM, RXRa partner concentration 90 nM). In outline:
as §1

Regarding TAGCCAAGGTCATTCAGGGGCCAGTATAGAAAGC, the PBM binding z-score amounted to 7.35 in assay [1]; 5.84 in assay [2]; 1.66 in assay [3]; 4.6 in assay [4]; 2.35 in assay [5]; 5.19 in assay [6]. For the same sequence, the PBM binding z-score in [7] worked out at 4.6; in assay [8], 4.81; in [9], 1.47; in [10], 3.17; in assay [11] it was 1.73; in assay [12], 3. Besides, the PBM binding z-score in [13] stood at 1.11; in assay [14], 0.966; in assay [15], 3.14; in assay [16] it was 4.91; in [17] it was 1.43; in assay [18], 5.72. Further, the PBM binding z-score in [19] was determined as 0.389; in assay [20], 5.06.
As for TAGCCTAGGTCATTTGGCCAGTATAGTACGCATC, the PBM binding z-score in assay [1] turned out to be 4.44; in assay [2], 3.74; in assay [3], 1.16; in assay [4], 2.71; in assay [5] it was 1.07; in [6], 3.48. Moreover, the PBM binding z-score in assay [7] worked out at 2.06; in [8] it was 2.03; in assay [9], 0.424; in assay [10] it was 1.5; in assay [11], 1.38; in assay [12], 2.47. The PBM binding z-score in assay [13] is 0.221; in [14], 0.0367; in [15], 0.566; in [16], 1.61; in assay [17] it was -0.0591; in assay [18], 2.08. Also, the PBM binding z-score in assay [19] was -0.227; in [20], 3.67.
On to AGTCAAAGTTCAGGACGAGGTACCGTAAAGCACG, for which the PBM binding z-score in assay [1] was 3.73; in assay [2] it was 3.6; in assay [3] it was 1.07; in assay [4], 1.66; in assay [5] it was 0.243; in assay [6], 3.21. The PBM binding z-score in assay [7] is 4.19; in assay [8] it was 4.86; in assay [9], 1.63; in assay [10], 3.51; in assay [11], -0.264; in assay [12], 0.999. The PBM binding z-score in assay [13] was -0.0468; in assay [14], -0.427; in [15] it was 0.643; in assay [16] it was 2.17; in assay [17], 0.824; in assay [18], 2.02. Also, the PBM binding z-score in [19] worked out at 0.582; in [20], 4.34.
As to CCTCGGAGGACAACCGGAGGTCAGAGCTGCCAGA, the PBM binding z-score in [1] was 1.26; in [2], 2.64; in assay [3] it was 2.71; in [4] it was 1.52; in assay [5] it was -0.532; in assay [6], 1.78. For the same sequence, the PBM binding z-score in [7] was 0.316; in assay [8], 0.642; in assay [9] it was -0.954; in assay [10], 0.0511; in assay [11], -0.468; in assay [12] it was 0.238. Also, the PBM binding z-score was -0.802 in assay [13]; -1.28 in [14]; 1.17 in assay [15]; 2.33 in [16]; 0.578 in assay [17]; 2.46 in assay [18]. In addition, the values for the PBM binding z-score in assay [19] and in assay [20] were 0.0885 and 2.98, respectively.
On to TCTGCTGGGTCAACGATGGTCAGCTAATCTGCTA, for which the PBM binding z-score in assay [1] is 2.59; in assay [2] it was 1.95; in assay [3], -0.835; in assay [4], 1.16; in assay [5] it was -0.168; in assay [6] it was 3.19. In addition, the PBM binding z-score in [7] turned out to be 1.92; in [8] it was 2.57; in assay [9], 1.69; in assay [10] it was 2.14; in assay [11] it was 3.36; in assay [12], 3.7. The PBM binding z-score in assay [13] is 1.06; in assay [14], 0.239; in assay [15] it was 0.518; in assay [16], 1.46; in assay [17], -1.34; in assay [18], 2.07. The results for the PBM binding z-score in [19] and in assay [20] were -1.24 and 3.6, respectively.
For CCTCGGAGGACAACAGGAGGTCAAAGCTGCCAGA, the PBM binding z-score in assay [1] was determined as 2.61; in [2], 4.28; in [3] it was 5.15; in [4], 3.51; in assay [5] it was 0.0871; in assay [6] it was 3.68. For the same sequence, the PBM binding z-score in assay [7] is 1.17; in assay [8] it was 1.56; in assay [9], -0.109; in assay [10], 0.958; in assay [11], 0.133; in assay [12] it was 1.07. The PBM binding z-score is -0.509 in assay [13]; -2.06 in assay [14]; 2.31 in assay [15]; 4.04 in assay [16]; 1.35 in [17]; 4.12 in assay [18]. Moreover, the PBM binding z-score in [19] came out at 0.524; in [20] it was 3.25.
For the sequence TGAATGAAGTTAAAGATCAGGGAACGTGGCGTCG, the PBM binding z-score in [1] was -0.402; in assay [2] it was -0.168; in [3] it was -0.348; in assay [4], -0.389; in assay [5], -0.518; in assay [6], 0.212. Besides, the PBM binding z-score in [7] is 0.843; in assay [8], 1.61; in assay [9], 0.713; in assay [10], 1.3; in assay [11], -0.838; in assay [12] it was -0.0985. Moreover, the PBM binding z-score in assay [13] is 0.102; in assay [14], 0.236; in [15] it was -0.094; in [16], -0.563; in [17], -0.811; in [18], -0.169. Besides, the PBM binding z-score in assay [19] is -0.374; in assay [20] it was -0.227.
